From PubChem BioAssay AID686979 (National Center for Advancing Translational Sciences (NCATS), 2013)
Where “and” joins values, the source holds several entries; their conditions need not be identical. Identical values can stand only once. About 50,000 (12%) of roughly 420,000 compounds were called active. Inconclusive results (about 26%) are left out. The entries come from a sample that favours actives as a whole. Where a call stands in place of a potency, no number is given. Unmarked numbers belong to inactive results. The call rests on the fitted dose curve; in most records, active means well fitted inhibition curve with a large enough effect; inconclusive means small, poorly fitted or top-dose-only effect; inactive means flat fitted curve, though single readings scatter.

Test: qHTS for Inhibitors of human tyrosyl-DNA phosphodiesterase 1 (TDP1): qHTS in cells in presence of CPT; further: nearly all actives have a fitted effect of over 55% in size
Conditions: chicken DT40 Tdp1-/-;hTDP1 cells + 20 nM CPT, ATP luminescence, 48 h; series mostly up to 46.2 µM
Source text: Human tyrosyl-DNA phosphodiesterase 1 (TDP1) is a novel repair gene, and we propose to use it as a new target for anticancer drug development. TDP1 is not an essential protein, but under treatment with topoisomerase I poison (camptothecin: CPT), TDP1 works as a critical factor for cell survival. To directly identify novel TDP1 inhibitors active in a cellular environment, we have knocked-out the Tdp1 gene in chicken DT40 cells (Tdp1-/-) and generated a complemented counterpart cells that contains a stable transfection of the human TDP1 gene (Tdp1-/-;hTDP1 cells). For the primary screen, Tdp1-/-;hTDP1 cells will be exposed to small molecules in the presence or absence of CPT, and their growth kinetics will be evaluated after 48 hours by measuring ATP activity. […] The hit compounds will then be evaluated in the presence or absence of CPT using Tdp1-/- cells. […] In tertiary assays, biochemical gel-based assays will be used to assess whether the hit compounds specifically target TDP1. To this end, we have screened this cell line against the MLSMR in two primary screens. In one screen we add CPT and in the other we screen in the absence of CPT; this AID represents the screen where CPT was present. NIH Chemical Genomics Center [NCGC] NIH Molecular Libraries Probe Centers Network [MLPCN] MLPCN Grant: MH095538 Assay Submitter (PI): Yves Pommier, NCI
DT40-hTDP1 cells with 20 nM Camptothecin (add 20 microL of 1 mM CPT stock in 1 L of cell culture medium) were dispensed at 400 cells/5microL/well in tissue culture treated 1536-well white wall/solid bottom assay plates (Greiner Bio-One North America, NC, U.S.A.) using a Multidrop Combi 8 channel dispenser (Thermo Fisher, Waltham, MA, USA). 23 nL compounds and controls were transferred using the pin tool (Kalypsys, San Diego, CA, USA) to the assay plates. The assay plates were then incubated at 37 masculineC for a minimum 48 hr. Three microL of Cell Titer Glo solution was added to the plates and incubated at RT in dark for 30 min. Luminescence was read using ViewLux (Perkin Elmer) with 1 sec exposure slow speed, high gain and 2x binning.
Potency means the concentration at half of the fitted maximal effect.

Compound | Potency | activity change, negative = growth inhibition
COc1ccc(C)cc1S(=O)(=O)NC1CCCCC1 | inactive | –
O=C(OCCN=C1NS(=O)(=O)c2ccccc21)c1cccc([N+](=O)[O-])c1 | inactive | –
COc1ccc(Nc2ncc(C(=O)N3CCN(c4ccccc4OC)CC3)c3ccccc23)cc1 | 29.1 µM (active) and 13 µM (active) | –
Cc1cccc(NC(=O)CN2CCN(CC(=O)NCC3(N4CCCCC4)CCCCC3)CC2)c1C | inactive | –
CCOc1ccc(CCNC(=O)CN(c2ccc(C)cc2)S(=O)(=O)N(C)C)cc1OCC | inactive | –
C/C(=N\NC(=O)c1ccc(CSc2nc(C)cc(C)n2)cc1)C1CCCCC1 | inactive | –
O=C(CCN1Cc2ccccc2OC(c2ccccc2)C1)N[C@@H]1CS(=O)(=O)C[C@H]1O (stereo not given in full) | – | 2.04% [at 9.04 µM]
COc1ccc(OCC(=O)NCCS(=O)(=O)N2CCN(c3ccc(F)cc3)CC2)cc1 | inactive | –
COc1cc2c(cc1OC)C(=O)NCC(C)(C)O2 | inactive | –
COc1ccc(-c2noc(CCC(=O)N(C)c3ccccc3C)n2)cc1 | inactive | –
O=C(NC1CCCC1)C1c2ccccc2OCC(=O)N1Cc1ccccc1 (stereo not given) | inactive | –
Cc1ccc(S(=O)(=O)Nc2nc(C)cc(N/N=C/c3ccc(O)cc3)n2)cc1 | inactive | –
O=C(NN1C(=O)C2CCCCC2C1=O)c1ccco1 (stereo not given) | inactive | –
CCC(=O)Nc1ccc2c(c1)nc(CCN1CCN(c3ccccn3)CC1)n2C | inactive | –
COc1cn(CC(=O)Nc2cccc(C)c2C)c(CN2CCCCC2)cc1=O | inactive | –
CCOc1ccc(C(=O)CCN2CCOCC2)cc1 | 3.26 µM (active) | –
Cn1nccc1NC(=O)CC(CC(=O)O)c1ccccc1 (stereo not given) | inactive | –
COc1ccc(N2c3ccccc3CN(Cc3ccccc3)[C@@H](C)[C@H]2Cc2ccc(-c3ccccc3)cc2)cc1 | 23.1 µM (active) | –
O=C(Cc1ccccn1)c1ccc(O)cc1O | inactive | –
Cc1cccc(N=C2NN=C(c3c[nH]c4ccccc34)CS2)c1 | inactive | –
CNC(=S)NNC(=O)c1oc2nc(-c3ccccc3)cc(-c3ccco3)c2c1N | inactive | –
COc1ccc(-c2cn(-c3ccc(C)cc3)c(=O)n2CC(=O)Nc2ccc(OC)c(OC)c2)cc1 | inactive | –
COCCNC(=O)c1cc2c(Br)ccc(Br)c2nc1N | inactive | –
CCNC(=O)C1CCCN(C(=O)c2ccc(OC)cc2OC)CC1 (stereo not given) | inactive | –
Cc1ccc(NC(=S)NCCN2CCOCC2)cc1 | inactive | –
CC(=O)c1c(C)n(-c2ccc(N(C)C)cc2)c2ccc(OCC(N)=O)cc12 | 18.4 µM (active) | –
O=C(Cc1ccccc1)Nc1ccc(C(=O)Nc2ccccc2C(=O)O)cc1 | inactive | –

Compound | Potency | activity change, negative = growth inhibition
O=c1ccc2c(-c3ccccc3S(=O)(=O)O)c3ccc(O)c(O)c3oc-2c1O | 16.4 µM (active) | –
CCCC1C(=O)N2C(N(C)C)=Nc3ccc(C)cc3N2C1=O (stereo not given) | inactive | –
CCOC(=O)Nc1ccccc1N1C(=O)c2ccccc2C1=O | inactive | –
CC(=O)Nc1ccc(S(=O)(=O)N2CCC(C(=O)NC3CC3)CC2)cc1 | inactive | –
O=C(Nc1ccc(S(=O)(=O)Nc2nccs2)cc1)c1cccc(S(=O)(=O)N2CCOCC2)c1 | inactive | –
CCOC(=O)C(=CNNc1ccsc1C(=O)OC)C(=O)OCC | 18.4 µM (active) | –
Brc1cccc(-c2nnn3c2nc(NC2CCCCC2)c2ccccc23)c1 | inactive | –
CC1CCN(C(=S)c2cccc(O)c2)CC1 | inactive | –
CC(=O)N1CC[n+]2c(-c3ccc([N+](=O)[O-])cc3)csc21 | 18.4 µM (active) | –
Cc1ccc(SCC(=O)Nc2nncs2)cc1 | inactive | –
COc1ccc(Cc2nnc(SCC(=O)Nc3ccc(C)c(Cl)c3)[nH]c2=O)cc1 | inactive | –
CCOc1ccc2ccccc2c1/C=N/NC(=O)c1c(C)cc(C)[nH]c1=O | inactive | –
O=C(O)c1cnn2c(C(F)(F)F)cc(-c3ccccc3)nc12 | inactive | –
Cc1ccc(C)c(S(=O)(=O)n2cnc3ccccc32)c1 | inactive | –
Cn1nnnc1SCC(=O)Nc1cccc(S(=O)(=O)N2CCCCC2)c1 | inactive | –
CNS(=O)(=O)c1ccc2c(c1)[nH]c(=S)n2C | inactive | –
Cc1ccc(-n2c(Cc3cccs3)nnc2SCC(=O)OC(C)C)cc1 | inactive | –
Cc1ccc(CSCC(=O)N(C)CC(=O)Nc2ccc(C)cc2)cc1 | inactive | –
CCC1CN(S(=O)(=O)c2cc(-c3cc(C)no3)ccc2C)c2cc(C)ccc2O1 (stereo not given) | 20.6 µM (active) | –
CC1=C(C(=O)OCc2ccc(C)cc2)C(c2ccccc2Cl)CC(=O)N1 (stereo not given) | 13 µM (active) | –
CNC(=O)N1c2ccccc2C=Cc2ccccc21 | inactive | –
Cc1nn(C(C)CC(=O)O)c(C)c1C (stereo not given) | inactive | –
Cc1cccc(N2CCN(C(=O)COCc3cc(-c4ccc5c(c4)OCO5)on3)CC2)c1C | inactive | –
COC(=O)[C@@H]1CC2=CC(=O)CC[C@]2(C)[C@@]23O[C@@H]2C[C@@]2(C)[C@@H](CC[C@@]24CCC(=O)O4)[C@H]13 | inactive | –
CC1CC(C)CN(C(=O)CCNC(=O)Cn2cnc3ccccc3c2=O)C1 (stereo not given) | inactive | –
COc1cccc(NC(=O)NCCN2CCCCC2)c1 | inactive | –
Cc1cccc(NC(=O)CSc2nc3c(oc4ccccc43)c(=O)n2-c2ccc(F)cc2)c1 | inactive | –

Compound | Potency | activity change, negative = growth inhibition
COc1ccc(CCN2CNc3c(c(=O)n(C)c(=O)n3C)C2)cc1OC | inactive | –
NC(=O)c1ccccc1N=Cc1ccc2ccccc2c1 | 20.6 µM (active) | –
O=C(CCS(=O)(=O)c1ccccc1)NC1CCCC1 | inactive | –
Cc1ccc(S(=O)(=O)NC(C(=O)N2CCOCCOCCOCCOCC2)c2ccccc2)cc1 (stereo not given) | inactive | –
CCCn1c(C)cc(-c2csc(NC(=O)CCc3nc4ccccc4c(=O)[nH]3)n2)c1C | 23.1 µM (active) | –
COc1ccc(C(=O)O)cc1S(=O)(=O)NC1CCN(Cc2ccccc2)CC1 | inactive | –
Cc1csc(NC(=O)Nc2ccccc2[N+](=O)[O-])n1 | inactive | –
CCOc1ccc(OCc2ccc(C(=O)N(C)c3ccccc3)o2)cc1 | inactive | –
COc1cc(-c2noc(-c3ccc(N4CCCC4)c([N+](=O)[O-])c3)n2)cc(OC)c1OC | inactive | –
CCC(=O)NCc1cc(-c2nn(C)c(=O)c3ccccc23)ccc1OC | inactive | –
CS(=O)(=O)Nc1ccccc1N=C(c1ccccc1)c1ccccc1 | inactive | –
CC1CCN(CC(O)COc2ccc(C(=O)c3ccccc3)cc2)CC1 (stereo not given) | inactive | –
CCN(CC)CCCC(C)n1c2nc(=O)[nH]c(=O)c-2nc2cc(Cl)ccc21 (stereo not given) | 8.2 µM (active) | –
C=CCn1c(=NC(=O)c2cccs2)sc2cc(NC(C)=O)ccc21 | 13 µM (active) | –
N#Cc1ccc(-c2ccc3nccn3c2)cc1 | inactive | –
CS(=O)(=O)N1CCN(C(=O)c2cc3ccccc3oc2=O)CC1 | inactive | –
COC(=O)c1ccc(COC(=O)CNC(=O)c2cccc(OC)c2)o1 | inactive | –
C[C@]12C=CC(=O)C=C1CC[C@@H]1[C@@H]2C(=O)C[C@@]2(C)[C@H]1CC[C@]2(O)C(=O)CO | inactive | –
CC1=C(C(N)=O)C(c2ccc(F)cc2)n2nc(CCCO)nc2N1 (stereo not given) | inactive | –
CN(C(=O)CSc1nnc(-c2ccc(C(C)(C)C)cc2)n1C)C1CCS(=O)(=O)C1 (stereo not given) | inactive | –
CC(C)N(C(=O)Cn1c(SCC(=O)N2CCN(c3ccccc3)CC2)nc2ccccc21)C(C)C | inactive | –
COC(=O)C1=C(C(=O)c2ccc(C)cc2)C(c2ccccc2)n2nnnc2N1 (stereo not given) | inactive | –
CCOC(=O)C(NC(=O)CC(C)C)(Nc1sc2c(c1C(N)=O)CCCC2)C(F)(F)F (stereo not given) | inactive | –
CN(C)c1ccc(C(CC(=O)O)C(=O)O)cc1 (stereo not given) | inactive | –
Cc1[nH]c2ccc(C(=O)N3CCN(C)CC3)cc2c1C | inactive | –
CC(Nc1nc(N2CCCC2)nc2ccccc12)c1ccccc1 (stereo not given) | 23.1 µM (active) | –
CCn1cc(CCC(=O)NCc2ccc(F)cc2)c2ccccc21 | 16.4 µM (active) | –

Compound | Potency | activity change, negative = growth inhibition
CCn1nc(C)cc1C(=O)N1CCCC(C(=O)c2cccc(OC)c2)C1 (stereo not given) | inactive | –
O=C(Nc1sc2c(c1-c1nc3ccccc3[nH]1)CCCC2)C1CC1 | inactive | –
O=C(Nc1ccc(C2CC2(Cl)Cl)cc1)c1cccc([N+](=O)[O-])c1 (stereo not given) | 23.1 µM (active) | –
CCC(Sc1nc2n[nH]c(C)c2c(=N)n1-c1ccccc1Cl)C(=O)N(CC)CC (stereo not given) | 18.4 µM (active) | –
Cc1cccc(C(=O)Nc2nnc(S(=O)(=O)N3CCCCCC3)s2)c1 | inactive | –
CCCCNC(=O)CSc1nc2ccc(NC(=O)CSc3nnc(COc4ccccc4C)n3C)cc2s1 | inactive | –
Cc1ccc(S(=O)(=O)N2CC[C@H]3[C@@H](C2)C(=O)C[C@@H](c2ccccc2)N3S(=O)(=O)c2ccc(C)cc2)cc1 | inactive | –
O=C(COC(=O)c1ccncc1)c1ccccc1 | inactive | –
CCOc1ccc(NC(=O)CSc2c3c(nc4ccccc24)CCCC3)cc1 | 16.4 µM (active) | –
Cn1cc(C2OC(=O)c3ccccc32)c2ccccc21 (stereo not given) | inactive | –
CCCN1CCN(CCCNC(=O)Cn2nc(CC)n3c(cc4occc43)c2=O)CC1 | inactive | –
COc1cc(/C=C2\SC(=O)NC2=O)ccc1OCc1ccc(Cl)nc1 | inactive | –
Cc1c(C)c2c(OCC(=O)N[C@@H](C(=O)O)c3ccccc3)cc3c(c2oc1=O)CCC(C)(C)O3 | inactive | –
Cc1ccc(Cl)cc1NC(=S)N(CCN(C)C)Cc1cccs1 | inactive | –
Cn1c(=O)c2c(-c3ccccc3Br)n(Cc3ccccc3)cc2n(C)c1=O | 20.6 µM (active) | –
CC1(C)C=C2[C@H]3CC[C@@H]4[C@@]5(C)CCC(=O)C(C)(C)[C@@H]5CC[C@@]4(C)[C@]3(C)CC[C@@]2(C(=O)O)CC1 | 5.17 µM (active) | –
COc1ccc(C(CNC(=O)c2ccc(OCc3cscn3)cc2)N2CCCC2)cc1 (stereo not given) | inactive | –
COc1ccc(NC(=O)c2cccc(Cl)c2)c[n+]1[O-] | inactive | –
O=C(NC(=S)Nc1ncccn1)c1ccccc1Br | inactive | –
O=C(Nc1nccs1)C1CCCN1S(=O)(=O)c1cccc2cccnc12 (stereo not given) | inactive | –
COc1cc2ccccc2cc1C(=O)N1CCOCC1 | inactive | –
CCC(=O)Nc1ccc2nn(-c3ccc(F)cc3)nc2c1 | inactive | –
O=C(NC(Nc1nc2ccc([N+](=O)[O-])cc2s1)(C(F)(F)F)C(F)(F)F)c1ccccc1 | 0.461 µM (active) | –
O=C(COC(=O)c1ccc2c(c1)OCCO2)NCc1ccccc1Cl | inactive | –
